Activity calls are given as the source filed them. The calls were made as follows: active = hit-call score of the fitted dose curve at least 0.9, where 1 is the maximum; inactive = score below 0.9.
Experiments:
Conditions in all cases: mRNA level, 48 h; actives raise or lower the signal
[1] = read-out: Hypoxia-inducible factor 1-alpha (Homo sapiens) (UniProt Q16665); assay: LTEA_HepaRG_HIF1A: Life Technologies and Expression Analysis (LTEA) Assay for Hypoxia-inducible factor 1 (HIF1A) Trancription factor using HepaRG (AID 2283503)
Procedure, shortened: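 HIF1A transcript level read by qRT-PCR (ACTB, GAPDH, POLR2A normalization) after 48 h chemical exposure of HepaRG cultures. Eight half-log concentrations, top 100 uM, 0.5% DMSO vehicle, duplicates; bidirectional curve fit against DMSO baseline.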

[2] = read-out: 3-Hydroxy-3-Methylglutaryl-CoA Synthase 2 (HMGCS2), HMGCS2 (gene 3158); assay: LTEA_HepaRG_HMGCS2: Life Technologies and Expression Analysis (LTEA) Assay for 3-Hydroxy-3-Methylglutaryl-CoA Synthase 2 (HMGCS2) using HepaRG (AID 2283504)
Procedure, shortened: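 This steatosis marker was read as HMGCS2 mRNA change in HepaRG cells treated 48 h with up to 100 uM chemical. Normalisation used housekeeping genes; activity in either direction was fitted relative to 0.5% DMSO vehicle.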

HGF (gene 3082) = assay: LTEA_HepaRG_HGF: Life Technologies and Expression Analysis (LTEA) Assay for Hepatocyte Growth Facto (HGF) using HepaRG (AID 2283505)
Procedure, shortened: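 Using HepaRG monolayers kept in 0.5% DMSO, chemicals were tested in duplicate over eight half-log concentrations from 100 uM for 48 h. Endpoint: HGF mRNA change relative to DMSO, normalized to ACTB/GAPDH/POLR2A.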

[3] = read-out: Insulin Like Growth Factor 1 (IGF1), IGF1 (gene 3479); assay: LTEA_HepaRG_IGF1: Life Technologies and Expression Analysis (LTEA) Assay for Insulin Like Growth Factor 1 (IGF1) using HepaRG (AID 2283506)
Procedure, shortened: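 Expression measured by TaqMan qRT-PCR on a Fluidigm array, with three housekeeping genes for normalisation, after 48 h treatment of HepaRG cells. Top concentration 100 uM with half-log steps, 0.5% DMSO vehicle, bidirectional fit.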

[4] = read-out: Intercellular Adhesion Molecule 1 (ICAM1), ICAM1 (gene 3383); assay: LTEA_HepaRG_ICAM1: Life Technologies and Expression Analysis (LTEA) Assay for Intercellular Adhesion Molecule 1 (ICAM1) using HepaRG (AID 2283507)
Procedure, shortened: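 Using the human liver line HepaRG, compounds are tested in duplicate over 48 h at concentrations up to 100 uM. Expression is determined by TaqMan qRT-PCR, normalized to endogenous controls, and analysed relative to 0.5% DMSO vehicle.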

[5] = read-out: Insulin-like growth factor-binding protein 1 (IGFBP1), IGFBP1 (gene 3484); assay: LTEA_HepaRG_IGFBP1: Life Technologies and Expression Analysis (LTEA) Assay for Insulin-like growth factor-binding protein 1 (IGFBP1) using HepaRG (AID 2283508)
Procedure, shortened: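 HepaRG, 48 h, 8 conc. (max 100 uM, half-log), duplicates, 0.5% DMSO. Readout: TaqMan qRT-PCR, ACTB/GAPDH/POLR2A normalisation. Fit: bidirectional vs DMSO.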

[6] = read-out: Interleukin 6 (IL6), IL6 (gene 3569); assay: LTEA_HepaRG_IL6: Life Technologies and Expression Analysis (LTEA) Assay for Interleukin 6 (IL6) using HepaRG (AID 2283509)
Procedure, shortened: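 Transcript levels, normalized to three housekeeping genes, were quantified by qRT-PCR after 48 h chemical treatment of HepaRG cells. Eight-point half-log series from 100 uM in 0.5% DMSO, duplicates. Fitted both directions against DMSO baseline.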

[7] = read-out: Interleukin 6 Receptor (IL6R), IL6R (gene 3570); assay: LTEA_HepaRG_IL6R: Life Technologies and Expression Analysis (LTEA) Assay for Interleukin 6 Receptor (IL6R) using HepaRG (AID 2283510)
Procedure, shortened: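 IL6R transcript level by qRT-PCR after 48 h chemical exposure (8-point, half-log, max 100 uM, 0.5% DMSO vehicle) of HepaRG cells in serum-free induction medium. Normalized to three housekeeping genes; curves fitted in both directions relative to DMSO.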

[8] = read-out: Potassium channel subfamily K member 1 (KCNK1), KCNK1 (gene 3775); assay: LTEA_HepaRG_KCNK1: Life Technologies and Expression Analysis (LTEA) Assay for Potassium channel subfamily K member 1 (KCNK1) using HepaRG (AID 2283511)
Procedure, shortened: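 KCNK1 transcript measured by TaqMan qRT-PCR against three housekeeping genes, after HepaRG cells were treated 48 h with eight half-log concentrations (top 100 uM, 0.5% DMSO). Curves fitted bidirectionally relative to vehicle.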

[9] = read-out: Keratin 19 (KRT19), KRT19 (gene 3880); assay: LTEA_HepaRG_KRT19: Life Technologies and Expression Analysis (LTEA) Assay for Keratin 19 (KRT19) using HepaRG (AID 2283512)
Procedure, shortened: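 Readout is qRT-PCR of KRT19 mRNA, normalized to ACTB, GAPDH and POLR2A, from HepaRG cells treated 48 h with eight-point half-log dilutions topping at 100 uM. Activity in either direction is scored relative to 0.5% DMSO vehicle.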

[10] = read-out: JUN Transcription Factor, JUN (gene 3725); assay: LTEA_HepaRG_JUN: Life Technologies and Expression Analysis (LTEA) Assay for JUN Transcription Factor using HepaRG (AID 2283513)
Procedure, shortened: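 mRNA measured by TaqMan qRT-PCR after 48 h chemical exposure of HepaRG cultures; normalization to three housekeeping genes. Duplicate eight-point half-log curves from 100 uM in 0.5% DMSO; gain or loss fitted against DMSO baseline.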

[11] = read-out: Lipase C (LIPC), LIPC (gene 3990); assay: LTEA_HepaRG_LIPC: Life Technologies and Expression Analysis (LTEA) Assay for Lipase C (LIPC) using HepaRG (AID 2283514)
Procedure, shortened: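 LIPC expression was quantified by qRT-PCR against three housekeeping genes (ACTB, GAPDH, POLR2A). Differentiated human HepaRG cells received eight half-log doses (top 100 uM, 0.5% DMSO) in duplicate for 48 h; fitting bidirectional relative to DMSO.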

[12] = read-out: Lipoprotein lipase (LPL), LPL (gene 4023); assay: LTEA_HepaRG_LPL: Life Technologies and Expression Analysis (LTEA) Assay for Lipoprotein lipase (LPL) using HepaRG (AID 2283515)
Procedure, shortened: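 LPL transcript levels quantified by TaqMan qRT-PCR against three housekeeping genes after 48 h chemical treatment of HepaRG cells. Eight-point half-log series from 100 uM in 0.5% DMSO, tested in duplicate; bidirectional fitting versus vehicle.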

[13] = read-out: MicroRNA 122 (MIR122), gene 406906; assay: LTEA_HepaRG_MIR122: Life Technologies and Expression Analysis (LTEA) Assay for MicroRNA 122 (MIR122) using HepaRG (AID 2283516); also: the transcript read is the microRNA miR-122
Procedure, shortened: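 Expression measured by microfluidic qRT-PCR with three housekeeping genes for normalisation, after 48 h treatment of HepaRG cultures. Eight concentrations (top 100 uM, half-log steps, 0.5% DMSO vehicle) in duplicate; gain or loss fitted relative to vehicle.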

[14] = read-out: matrix metalloproteinase-10 (MMP10), MMP10 (gene 4319); assay: LTEA_HepaRG_MMP10: Life Technologies and Expression Analysis (LTEA) Assay for matrix metalloproteinase-10 (MMP10) using HepaRG (AID 2283517)
Procedure, shortened: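 Expression measured by TaqMan qRT-PCR with ACTB/GAPDH/POLR2A normalisation after 48 h chemical exposure of HepaRG cells. Eight half-log concentrations, top 100 uM, 0.5% DMSO vehicle, duplicates; gain or loss fitted against vehicle.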

MYC, MYC (gene 4609) = assay: LTEA_HepaRG_MYC: Life Technologies and Expression Analysis (LTEA) Assay for MYC using HepaRG (AID 2283518)
Procedure, shortened: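 Expression changes were scored by TaqMan qRT-PCR with ACTB, GAPDH and POLR2A normalization. Cultures in serum-free induction medium received duplicate 8-point concentration series, highest 100 uM, for 48 h; DMSO (0.5%) served as baseline.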

[15] = read-out: matrix metalloproteinase-3 (MMP3), MMP3 (gene 4314); assay: LTEA_HepaRG_MMP3: Life Technologies and Expression Analysis (LTEA) Assay for matrix metalloproteinase-3 (MMP3) using HepaRG (AID 2283519)
Procedure, shortened: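 Fluidigm-based TaqMan qRT-PCR, normalized to ACTB, GAPDH and POLR2A and fitted bidirectionally versus 0.5% DMSO, measured transcript levels. Treatment: duplicate 48 h exposures of HepaRG cells, ~100,000/well, to eight half-log concentrations topping at 100 uM.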

[16] = read-out: Paternally Expressed 10 (PEG10), PEG10 (gene 23089); assay: LTEA_HepaRG_PEG10: Life Technologies and Expression Analysis (LTEA) Assay for Paternally Expressed 10 (PEG10) using HepaRG (AID 2283520)
Procedure, shortened: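 PEG10 transcript measured by Fluidigm qRT-PCR, normalized to three housekeeping genes, in HepaRG cells treated 48 h (highest 100 uM, half-log steps, 0.5% DMSO vehicle). Cells plated 48 h before switching to serum-free induction medium.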

[17] = read-out: Nuclear factor NF-kappa-B p105 subunit (Homo sapiens) (UniProt P19838); assay: LTEA_HepaRG_NFKB1: Life Technologies and Expression Analysis (LTEA) Assay for Nuclear Factor Kappa B Subunit 1 (NFKB1) using HepaRG (AID 2283521);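 also: TaqMan qRT-PCR transcript normalised to ACTB GAPDH and POLR2A housekeeping genes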
Procedure, shortened: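 Differentiated human HepaRG cells were exposed for 48 h in serum-free induction medium to eight concentrations (top 100 uM, half-log steps, 0.5% DMSO), in duplicate. NFKB1 mRNA was measured by TaqMan qRT-PCR, normalized to ACTB/GAPDH/POLR2A, and fitted bidirectionally against DMSO.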

[18] = read-out: Heat shock 70 kDa protein 1 (HSPA1A), gene 3303; assay: LTEA_HepaRG_HSPA1A: Life Technologies and Expression Analysis (LTEA) Assay for Heat shock 70 kDa protein 1 (HSPA1A) using HepaRG (AID 2283502)
Procedure, shortened: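 HSPA1A expression measured by qRT-PCR with ACTB/GAPDH/POLR2A normalization; curves fitted in both directions relative to DMSO vehicle. Exposure: 48 h in HepaRG cells, duplicate 8-point half-log series from 100 uM, 0.5% DMSO, serum-free induction medium.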

Measured: outcome

Chain of Nuclear factor NF-kappa-B p105 subunit (Homo sapiens) (P19838 whole entry, looked up): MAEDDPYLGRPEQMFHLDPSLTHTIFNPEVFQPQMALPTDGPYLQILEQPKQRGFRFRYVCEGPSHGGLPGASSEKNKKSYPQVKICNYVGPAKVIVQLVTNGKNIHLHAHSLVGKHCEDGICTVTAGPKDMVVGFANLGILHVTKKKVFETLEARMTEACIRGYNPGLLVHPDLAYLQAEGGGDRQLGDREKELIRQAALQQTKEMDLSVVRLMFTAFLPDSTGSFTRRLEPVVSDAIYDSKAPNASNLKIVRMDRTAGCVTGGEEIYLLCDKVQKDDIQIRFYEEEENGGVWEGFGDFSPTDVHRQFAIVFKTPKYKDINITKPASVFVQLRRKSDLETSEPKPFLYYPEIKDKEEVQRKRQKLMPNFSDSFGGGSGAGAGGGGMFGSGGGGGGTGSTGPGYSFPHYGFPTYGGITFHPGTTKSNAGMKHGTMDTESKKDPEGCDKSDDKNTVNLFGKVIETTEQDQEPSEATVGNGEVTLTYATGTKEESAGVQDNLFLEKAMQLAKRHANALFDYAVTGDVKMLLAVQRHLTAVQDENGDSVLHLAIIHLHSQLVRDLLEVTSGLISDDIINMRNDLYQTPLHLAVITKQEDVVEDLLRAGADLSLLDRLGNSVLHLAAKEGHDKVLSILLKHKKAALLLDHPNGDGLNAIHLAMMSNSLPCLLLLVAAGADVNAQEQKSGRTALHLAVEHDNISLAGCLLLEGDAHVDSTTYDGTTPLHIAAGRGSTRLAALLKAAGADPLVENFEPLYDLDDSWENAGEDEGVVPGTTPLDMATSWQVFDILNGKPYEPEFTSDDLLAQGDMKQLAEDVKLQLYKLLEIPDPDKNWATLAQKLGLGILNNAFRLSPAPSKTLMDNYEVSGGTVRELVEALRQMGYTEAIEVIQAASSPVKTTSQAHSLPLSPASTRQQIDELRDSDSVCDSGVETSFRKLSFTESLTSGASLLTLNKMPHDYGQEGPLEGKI
Chain of Hypoxia-inducible factor 1-alpha (Homo sapiens) (Q16665 whole entry, looked up): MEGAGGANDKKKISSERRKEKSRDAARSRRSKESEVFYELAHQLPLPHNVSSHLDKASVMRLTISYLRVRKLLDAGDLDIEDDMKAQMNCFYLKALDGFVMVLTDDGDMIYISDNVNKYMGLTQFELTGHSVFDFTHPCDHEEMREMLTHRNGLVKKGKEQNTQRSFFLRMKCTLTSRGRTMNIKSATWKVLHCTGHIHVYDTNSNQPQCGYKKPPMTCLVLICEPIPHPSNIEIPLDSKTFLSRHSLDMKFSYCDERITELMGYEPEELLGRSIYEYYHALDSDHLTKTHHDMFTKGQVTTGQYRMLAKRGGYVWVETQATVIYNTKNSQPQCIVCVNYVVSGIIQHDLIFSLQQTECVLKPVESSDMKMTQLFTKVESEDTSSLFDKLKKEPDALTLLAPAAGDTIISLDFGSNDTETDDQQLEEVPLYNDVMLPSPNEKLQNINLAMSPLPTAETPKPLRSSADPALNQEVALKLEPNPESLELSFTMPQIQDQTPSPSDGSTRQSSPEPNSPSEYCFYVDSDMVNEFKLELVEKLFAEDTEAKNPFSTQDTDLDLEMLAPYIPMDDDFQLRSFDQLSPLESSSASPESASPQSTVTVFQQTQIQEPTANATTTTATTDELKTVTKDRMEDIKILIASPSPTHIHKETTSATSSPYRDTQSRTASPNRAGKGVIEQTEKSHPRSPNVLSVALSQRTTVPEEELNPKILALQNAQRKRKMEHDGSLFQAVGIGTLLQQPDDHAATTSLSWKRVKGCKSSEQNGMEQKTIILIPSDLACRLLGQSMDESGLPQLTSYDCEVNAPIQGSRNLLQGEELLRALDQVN

CCC(C)c1ccc(O)cc1 (stereo not drawn)
inactive: [1] | [2] | HGF (gene 3082) | [3] | [4] | [5] | [6] | [7] | [8] | [9] | [10] | [11] | [12] | [13] | [14] | MYC, MYC (gene 4609) | [15] | [16] | [17]

N#CC(Br)(Br)C(N)=O
inactive: [18] | [2] | HGF (gene 3082) | [3] | [4] | [5] | [6] | [7] | [8] | [11] | [12] | [13] | [14] | MYC, MYC (gene 4609) | [15] | [16] | [17]

CC(C)(OOC(C)(C)c1ccccc1)c1ccccc1
inactive: [18] | [2] | HGF (gene 3082) | [3] | [4] | [5] | [6] | [7] | [8] | [10] | [11] | [12] | [14] | MYC, MYC (gene 4609) | [15] | [16] | [17]

From PubChem BioAssay (EPA / NIEHS)
